# Some structures have more than one record in an assay (separate samples or runs), and their calls can disagree. Active and inactive are the calls of the source. Rule for the calls: active = hit-call score of the fitted dose curve at least 0.9, where 1 is the maximum; inactive = score below 0.9.
# Experiments:
# Conditions in all cases: mRNA level, 48 h; actives raise or lower the signal
# [1] = read-out: Cytochrome P450 (CYP24A1), CYP24A1 (gene 1591); assay: LTEA_HepaRG_CYP24A1: Life Technologies and Expression Analysis (LTEA) Assay for Cytochrome P450 (CYP24A1) using HepaRG (AID 2283478)
# Outline: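 Differentiated HepaRG cells, pre-cultured 48 h, were exposed in duplicate for 48 h in serum-free induction medium to 8 half-log concentrations (top 100 uM, 0.5% DMSO). CYP24A1 mRNA was quantified by TaqMan qRT-PCR, normalized to ACTB/GAPDH/POLR2A, fitted bidirectionally versus DMSO.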
# [2] = read-out: Cytochrome P450 (CYP1A2), CYP1A2 (gene 1544); assay: LTEA_HepaRG_CYP1A2: Life Technologies and Expression Analysis (LTEA) Assay for Cytochrome P450 (CYP1A2) using HepaRG (AID 2283479)
# Outline: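 Differentiated human HepaRG cells in serum-free induction medium were exposed in duplicate for 48 h to 8-point half-log concentrations up to 100 uM in 0.5% DMSO. CYP1A2 mRNA measured by qRT-PCR, normalized to ACTB, GAPDH, POLR2A; bidirectional fit vs DMSO.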
# [3] = read-out: cysteine-aspartic acid protease (CASP8), CASP8 (gene 841); assay: LTEA_HepaRG_CASP8: Life Technologies and Expression Analysis (LTEA) Assay for cysteine-aspartic acid protease (CASP8) using HepaRG (AID 2283480)
# Outline: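 Concentration-response in duplicate up to 100 uM (half-log steps, 0.5% DMSO) on differentiated HepaRG cultures for 48 h. Expression change of CASP8 mRNA is determined by TaqMan qRT-PCR with housekeeping-gene normalization.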
# [4] = read-out: Cytochrome P450 (CYP2B6), CYP2B6 (gene 1555); assay: LTEA_HepaRG_CYP2B6: Life Technologies and Expression Analysis (LTEA) Assay for Cytochrome P450 (CYP2B6) using HepaRG (AID 2283481)
# Outline: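 Differentiated HepaRG cells, serum-free induction medium, exposed 48 h in duplicate to 8-point half-log concentrations from 100 uM in 0.5% DMSO. CYP2B6 mRNA by qRT-PCR, normalized to ACTB, GAPDH, POLR2A; bidirectional fit versus DMSO.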
# CYP2C8 (gene 1558) = assay: LTEA_HepaRG_CYP2C8: Life Technologies and Expression Analysis (LTEA) Assay for CYP2C8 using HepaRG (AID 2283483)
# Outline: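 This is a transcriptional endpoint in HepaRG cultures: 48 h exposure, highest concentration 100 uM. CYP2C8 mRNA is quantified by TaqMan qRT-PCR.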
# CYP2C9 (gene 1559) = assay: LTEA_HepaRG_CYP2C9: Life Technologies and Expression Analysis (LTEA) Assay for CYP2C9 using HepaRG (AID 2283484)
# Outline: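 Eight-point concentration-response (highest 100 uM, half-log dilutions) in HepaRG cells for 48 h; CYP2C9 expression by qRT-PCR normalized to ACTB, GAPDH, POLR2A. Bidirectional fit, DMSO baseline.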
# CYP2E1 (gene 1571) = assay: LTEA_HepaRG_CYP2E1: Life Technologies and Expression Analysis (LTEA) Assay for CYP2E1 using HepaRG (AID 2283485)
# Outline: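 CYP2E1 transcript measured by Fluidigm qRT-PCR against three housekeeping genes in human HepaRG cells treated 48 h (top 100 uM, half-log steps, 0.5% DMSO vehicle). Gain or loss fitted relative to DMSO baseline.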
# [5] = read-out: Cytochrome P450 3A4 (Homo sapiens) (UniProt P08684); assay: LTEA_HepaRG_CYP3A4: Life Technologies and Expression Analysis (LTEA) Assay for CYP3A4 using HepaRG (AID 2283487)
# Outline: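 In a human hepatic line (HepaRG), duplicate wells were treated 48 h with up to 100 uM chemical in half-log dilutions. Endpoint: CYP3A4 mRNA induction or loss relative to 0.5% DMSO vehicle, by qRT-PCR.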
# [6] = read-out: DNA damage-inducible transcript 3 (DDIT3), DDIT3 (gene 1649); assay: LTEA_HepaRG_DDIT3: Life Technologies and Expression Analysis (LTEA) Assay for DNA damage-inducible transcript 3 (DDIT3) using HepaRG (AID 2283488)
# Outline: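 DDIT3 transcript was quantified by qRT-PCR with ACTB/GAPDH/POLR2A normalization after 48 h chemical treatment of differentiated HepaRG cells in 0.5% DMSO. Dosing was eight-point, half-log, top 100 uM, duplicate wells. Curves fitted bidirectionally versus DMSO.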
# [7] = read-out: Pro-epidermal growth factor (Homo sapiens) (UniProt P01133); assay: LTEA_HepaRG_EGF: Life Technologies and Expression Analysis (LTEA) Assay for Epidermal growth factor (EGF) using HepaRG (AID 2283489)
# Outline: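 Differentiated human HepaRG cells, plated 48 h then switched to serum-free induction medium, were exposed for 48 h to test chemicals (8-point half-log series, top 100 uM, 0.5% DMSO). EGF mRNA was quantified by qRT-PCR, normalized to ACTB, GAPDH, POLR2A.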
# [8] = read-out: Ezrin (EZR), EZR (gene 7430); assay: LTEA_HepaRG_EZR: Life Technologies and Expression Analysis (LTEA) Assay for Ezrin (EZR) using HepaRG (AID 2283491)
# Outline: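 Gain or loss of EZR mRNA is scored relative to 0.5% DMSO in human HepaRG cultures treated 48 h with test chemicals in duplicate, eight half-log concentrations from 100 uM.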
# [9] = read-out: Cytochrome P450 3A7 (Homo sapiens) (UniProt P24462); assay: LTEA_HepaRG_CYP3A7: Life Technologies and Expression Analysis (LTEA) Assay for CYP3A7 using HepaRG (AID 2283492)
# Outline: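 HepaRG cells plated 48 h, then dosed in serum-free induction medium for 48 h at 8 concentrations (top 100 uM, half-log steps, 0.5% DMSO). CYP3A7 mRNA by qRT-PCR, normalised to ACTB/GAPDH/POLR2A; bidirectional fit versus DMSO.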
# CYP3A5 (gene 1577) = assay: LTEA_HepaRG_CYP3A5: Life Technologies and Expression Analysis (LTEA) Assay for CYP3A5 using HepaRG (AID 2283493)
# Outline: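 mRNA levels were quantified by qRT-PCR on Fluidigm arrays and normalized to three housekeeping genes. Differentiated HepaRG cells received 48 h exposure (top 100 uM, half-log steps, 0.5% DMSO vehicle, duplicate); bidirectional fitting versus DMSO.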
# [10] = read-out: Fatty Acid-Binding Protein 1 (FABP1), FABP1 (gene 2168); assay: LTEA_HepaRG_FABP1: Life Technologies and Expression Analysis (LTEA) Assay for Fatty Acid-Binding Protein 1 (FABP1) using HepaRG (AID 2283494)
# Outline: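 Values reflect bidirectional concentration-response fitting of FABP1 mRNA change against 0.5% DMSO controls. Human HepaRG cultures received eight half-log doses (top 100 uM) for 48 h; expression quantified by TaqMan qRT-PCR with housekeeping-gene normalization.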
# [11] = read-out: Cytochrome P450 4A22 (Homo sapiens) (UniProt Q5TCH4); assay: LTEA_HepaRG_CYP4A22: Life Technologies and Expression Analysis (LTEA) Assay for Cytochrome P450 4A22 (CYP4A22) using HepaRG (AID 2283495)
# Outline: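 qRT-PCR of CYP4A22 mRNA (Fluidigm TaqMan, normalized to three housekeeping genes) after 48 h chemical exposure of HepaRG cells; 8-point half-log series, top 100 uM, 0.5% DMSO vehicle. Bidirectional curve fitting vs DMSO baseline.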
# [12] = read-out: Cytochrome P450 7A1 (Homo sapiens) (UniProt P22680); assay: LTEA_HepaRG_CYP7A1: Life Technologies and Expression Analysis (LTEA) Assay for Cytochrome P450 7A1 (CYP7A1) using HepaRG (AID 2283496)
# Outline: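 HepaRG, 48 h exposure, 8-pt half-log series from 100 uM, 0.5% DMSO vehicle, duplicates. Readout: TaqMan qRT-PCR mRNA vs three housekeeping genes; bidirectional curve fit against DMSO baseline.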
# [13] = read-out: Glutathione S-Transferase (GSTA2), GSTA2 (gene 2939); assay: LTEA_HepaRG_GSTA2: Life Technologies and Expression Analysis (LTEA) Assay for Glutathione S-Transferase (GSTA2) using HepaRG (AID 2283497)
# Outline: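 Oxidative-stress marker GSTA2 is quantified by TaqMan qRT-PCR in HepaRG cultures treated 48 h across an eight-point range to 100 uM. Expression is normalized to endogenous controls and compared with 0.5% DMSO vehicle.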
# [14] = read-out: Cytochrome P450 2C19 (Homo sapiens) (UniProt P33261); assay: LTEA_HepaRG_CYP2C19: Life Technologies and Expression Analysis (LTEA) Assay for CYP2C19 using HepaRG (AID 2283482)
# Outline: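 Differentiated human HepaRG cells were exposed for 48 h in serum-free induction medium to 8 concentrations (top 100 uM, half-log steps, 0.5% DMSO). CYP2C19 mRNA was measured by qRT-PCR, normalized to ACTB/GAPDH/POLR2A, and fitted bidirectionally against DMSO.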
# [15] = read-out: Early growth response protein 1 (EGR1) transcription factor, EGR1 (gene 1958); assay: LTEA_HepaRG_EGR1: Life Technologies and Expression Analysis (LTEA) Assay for Early growth response protein 1 (EGR1) transcription factor using HepaRG (AID 2283490)
# Outline: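 EGR1 expression change in human HepaRG after 48 h chemical exposure, assessed by housekeeping-normalized qRT-PCR; concentration-response up to 100 uM, fitted in both directions against DMSO controls.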
# CYP4A11 (gene 1579) = assay: LTEA_HepaRG_CYP4A11: Life Technologies and Expression Analysis (LTEA) Assay for CYP4A11 using HepaRG (AID 2283486)
# Outline: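 Differentiated HepaRG cells, serum-free induction medium, exposed 48 h in duplicate to 8-point half-log series from 100 uM in 0.5% DMSO. CYP4A11 mRNA measured by qRT-PCR, normalized to ACTB, GAPDH, POLR2A; bidirectional fit versus DMSO.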
# Chain of Cytochrome P450 3A4 (Homo sapiens) (P08684 whole entry, looked up): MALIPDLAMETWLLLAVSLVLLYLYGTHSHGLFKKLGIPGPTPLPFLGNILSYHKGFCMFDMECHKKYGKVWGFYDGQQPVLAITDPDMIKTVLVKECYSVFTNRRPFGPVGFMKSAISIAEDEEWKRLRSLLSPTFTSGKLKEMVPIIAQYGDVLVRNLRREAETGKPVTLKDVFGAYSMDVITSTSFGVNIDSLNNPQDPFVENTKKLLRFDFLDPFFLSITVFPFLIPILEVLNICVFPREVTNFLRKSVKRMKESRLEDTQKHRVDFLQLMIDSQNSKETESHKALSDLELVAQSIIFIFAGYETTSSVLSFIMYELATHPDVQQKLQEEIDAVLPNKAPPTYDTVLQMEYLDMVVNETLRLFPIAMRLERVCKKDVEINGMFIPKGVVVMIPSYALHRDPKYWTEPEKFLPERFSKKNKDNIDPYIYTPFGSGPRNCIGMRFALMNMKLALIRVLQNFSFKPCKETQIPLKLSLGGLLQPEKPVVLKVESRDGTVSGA
# Chain of Cytochrome P450 3A7 (Homo sapiens) (P24462 whole entry, looked up): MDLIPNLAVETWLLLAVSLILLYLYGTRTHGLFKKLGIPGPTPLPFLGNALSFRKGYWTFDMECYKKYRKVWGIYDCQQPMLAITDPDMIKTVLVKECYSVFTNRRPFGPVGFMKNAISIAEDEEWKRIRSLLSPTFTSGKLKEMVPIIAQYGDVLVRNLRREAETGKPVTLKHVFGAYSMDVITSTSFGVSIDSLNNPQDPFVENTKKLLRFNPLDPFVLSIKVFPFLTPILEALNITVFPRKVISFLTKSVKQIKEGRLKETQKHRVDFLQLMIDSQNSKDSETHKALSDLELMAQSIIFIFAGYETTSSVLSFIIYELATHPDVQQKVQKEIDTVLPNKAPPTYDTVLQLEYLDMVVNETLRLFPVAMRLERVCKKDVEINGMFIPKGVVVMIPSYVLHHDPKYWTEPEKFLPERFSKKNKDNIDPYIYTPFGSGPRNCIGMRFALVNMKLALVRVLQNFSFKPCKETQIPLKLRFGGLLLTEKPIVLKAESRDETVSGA
# Chain of Cytochrome P450 2C19 (Homo sapiens) (P33261 whole entry, looked up): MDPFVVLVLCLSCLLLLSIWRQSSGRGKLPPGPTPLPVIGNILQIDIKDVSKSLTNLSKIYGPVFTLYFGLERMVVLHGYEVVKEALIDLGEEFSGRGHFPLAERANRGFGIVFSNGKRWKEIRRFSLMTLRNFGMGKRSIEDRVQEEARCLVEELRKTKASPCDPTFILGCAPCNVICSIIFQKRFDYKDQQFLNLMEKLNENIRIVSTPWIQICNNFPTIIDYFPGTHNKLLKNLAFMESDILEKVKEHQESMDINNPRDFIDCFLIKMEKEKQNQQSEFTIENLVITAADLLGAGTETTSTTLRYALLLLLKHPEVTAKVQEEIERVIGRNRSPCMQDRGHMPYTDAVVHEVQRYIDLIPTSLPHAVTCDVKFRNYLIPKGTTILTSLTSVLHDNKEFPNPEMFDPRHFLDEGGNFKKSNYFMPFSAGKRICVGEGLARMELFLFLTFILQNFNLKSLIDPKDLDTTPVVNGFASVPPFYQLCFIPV
structure (smiles),measurement,setting,value
CC(C)(C)c1cc(C(C)(C)C)c(O)c(C(C)(C)C)c1,outcome,[1],inactive
same,AC50,[2],5.21 µM (active)
same,outcome,[3],inactive
same,AC50,[4],8.66 µM (active)
same,outcome,CYP2C8 (gene 1558),inactive
same,outcome,CYP2C9 (gene 1559),inactive
same,AC50,CYP2E1 (gene 1571),17 µM (active)
same,AC50,[5],8.55 µM (active)
same,outcome,[6],inactive
same,outcome,[7],inactive
same,outcome,[8],inactive
same,AC50,[9],10.9 µM (active)
same,outcome,CYP3A5 (gene 1577),inactive
same,AC50,[10],14.1 µM (active)
same,outcome,[11],inactive
same,AC50,[12],16.6 µM (active)
same,outcome,[13],inactive
Oc1cc2ccccc2c2ccccc12,outcome,[1],inactive
same,outcome,[3],inactive
same,outcome,[4],inactive
same,outcome,[14],inactive
same,outcome,CYP2C8 (gene 1558),inactive
same,outcome,CYP2C9 (gene 1559),inactive
same,outcome,CYP2E1 (gene 1571),inactive
same,outcome,[5],inactive
same,outcome,[6],inactive
same,outcome,[7],inactive
same,outcome,[8],inactive
same,outcome,[9],inactive
same,outcome,CYP3A5 (gene 1577),inactive
same,outcome,[10],inactive
same,outcome,[11],inactive
same,AC50,[12],3.01 µM (active)
same,outcome,[13],inactive
Nc1cccc2c(N)cccc12,outcome,[1],inactive
same,AC50,[2],20.1 µM (active)
same,outcome,[3],inactive
same,AC50,[4],2.68 µM (active)
same,outcome,[14],inactive
same,outcome,CYP2C8 (gene 1558),inactive
same,outcome,CYP2C9 (gene 1559),inactive
same,AC50,CYP2E1 (gene 1571),50 µM (active)
same,outcome,[5],inactive
same,outcome,[6],inactive
same,outcome,[7],inactive
same,outcome,[15],inactive
same,outcome,[8],inactive
same,outcome,[9],inactive
same,outcome,CYP3A5 (gene 1577),inactive
same,AC50,[10],50 µM (active)
same,outcome,[11],inactive
same,AC50,[12],10.1 µM (active)
same,AC50,[13],50 µM (active)
CC(O)CO (centres undefined),outcome,[1],inactive
same,outcome,[2],inactive
same,outcome,[3],inactive
same,outcome,[4],inactive
same,outcome,CYP2C8 (gene 1558),inactive
same,outcome,CYP2C9 (gene 1559),inactive
same,outcome,CYP2E1 (gene 1571),inactive
same,outcome,[5],inactive
same,outcome,[6],inactive
same,outcome,[7],inactive
same,outcome,[8],inactive
same,outcome,[9],inactive
same,outcome,CYP3A5 (gene 1577),inactive
same,outcome,[10],inactive
same,outcome,[11],inactive
same,outcome,[12],inactive
same,outcome,[13],inactive
CCCOC(=O)c1ccc(O)cc1,outcome,[1],inactive
same,outcome,[2],inactive
same,outcome,[3],inactive
same,outcome,[4],inactive
same,outcome,CYP2C8 (gene 1558),inactive
same,outcome,CYP2C9 (gene 1559),inactive
same,outcome,CYP2E1 (gene 1571),inactive
same,outcome,[6],inactive
same,outcome,[7],inactive
same,outcome,[8],inactive
same,outcome,CYP3A5 (gene 1577),inactive
same,outcome,[10],inactive
same,outcome,[11],inactive
same,outcome,[12],inactive
same,outcome,[13],inactive
O=[N+]([O-])c1ccc(O)cc1,outcome,[1],inactive
same,outcome,[2],inactive
same,outcome,[3],inactive
same,AC50,[4],19.9 µM (active)
same,outcome,[4],inactive
same,outcome,CYP2C8 (gene 1558),inactive
same,outcome,CYP2C9 (gene 1559),inactive
same,outcome,CYP2E1 (gene 1571),inactive
same,outcome,CYP4A11 (gene 1579),inactive
same,outcome,[5],inactive
same,outcome,[6],inactive
same,outcome,[7],inactive
same,outcome,[15],inactive
same,outcome,[8],inactive
same,outcome,[9],inactive
same,outcome,CYP3A5 (gene 1577),inactive
same,outcome,[10],inactive
same,outcome,[11],inactive
same,outcome,[12],inactive
same,outcome,[13],inactive
CC(C)(C)c1ccc(O)c(C(C)(C)C)c1,AC50,[1],0.01 µM (active)
same,AC50,[2],0.104 µM (active)
same,outcome,[3],inactive
same,outcome,[4],inactive
same,outcome,CYP2C8 (gene 1558),inactive
same,outcome,CYP2C9 (gene 1559),inactive
same,outcome,CYP2E1 (gene 1571),inactive
same,outcome,CYP4A11 (gene 1579),inactive
same,AC50,[5],50 µM (active)
same,outcome,[6],inactive
same,outcome,[7],inactive
same,outcome,[15],inactive
same,outcome,[8],inactive
same,outcome,[9],inactive
same,outcome,CYP3A5 (gene 1577),inactive
same,outcome,[10],inactive
same,outcome,[11],inactive
same,outcome,[12],inactive
same,outcome,[13],inactive
